Compounds with a hit are over-represented: about 7.5% of the library has one in this group of screens.
FLuc counter = qHTS profiling assay for firefly luciferase inhibitor/activator using purifed enzyme and Km concentrations of substrates (counterscreen for miR-21 project); purified FLuc, Km substrates, luminescence inhibition; Potency, µM (top dose mostly 57.5 µM), inactives show at the highest dose activity change, negative = inhibition, hits mostly inhibitors; 6.9% of 360,000 active; AID 588342, 2011;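 also: plate controls were vehicle for no effect and reference inhibitor for full effect; nearly all actives have a fitted effect of over 55% in size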
Target sequence (P08659 whole entry, looked up): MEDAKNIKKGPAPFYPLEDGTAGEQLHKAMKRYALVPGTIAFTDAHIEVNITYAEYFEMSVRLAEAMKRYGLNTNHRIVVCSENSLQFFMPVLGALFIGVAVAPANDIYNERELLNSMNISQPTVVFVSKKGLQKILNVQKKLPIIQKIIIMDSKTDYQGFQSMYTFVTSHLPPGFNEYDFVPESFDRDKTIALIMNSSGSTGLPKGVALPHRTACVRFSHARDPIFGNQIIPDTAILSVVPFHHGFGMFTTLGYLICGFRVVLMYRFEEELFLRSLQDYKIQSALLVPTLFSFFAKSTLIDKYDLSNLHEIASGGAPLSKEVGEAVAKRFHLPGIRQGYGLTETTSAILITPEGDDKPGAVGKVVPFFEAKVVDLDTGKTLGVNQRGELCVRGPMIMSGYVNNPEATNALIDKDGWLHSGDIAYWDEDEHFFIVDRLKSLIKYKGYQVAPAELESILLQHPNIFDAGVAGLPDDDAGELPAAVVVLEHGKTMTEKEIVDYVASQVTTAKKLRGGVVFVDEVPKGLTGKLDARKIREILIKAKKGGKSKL
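Purified P. pyralis luciferase, 10 nM final, with Km-level 10 uM D-luciferin and 10 uM ATP in 50 mM Tris acetate pH 7.5, 10 mM Mg acetate, 0.01% Tween-20, 0.05% BSA; 6-point qHTS titration about 60 µM downward; luminescence read.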
NPC1 prom act = qHTS Assay for NPC1 Promoter Activators. Huh7 NPC1 promoter luciferase reporter, 24 h. Potency, µM (doses to about 9.22 µM), for inactives: at the top dose activation, most hits filed as activators. 2.4% of 320,000 active; also: % of control where 0% means no effect; nearly all actives have a fitted effect of over 60% in size
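Quantitative HTS used a cell-based reporter: Huh7 cells stably bearing the NPC1 promoter upstream of luciferase were treated with compounds for 24 h, and promoter activation was read as luminescence.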
ELG1 genotox = qHTS screen for small molecules that induce genotoxicity in human embryonic kidney (HEK293T) cells expressing luciferase-tagged ELG1; Potency, µM (titrated, usually from 46 µM), inactives show top-dose activity change, positive = activation, most hits filed as activators; AID 504466, 2011; HEK293T ELG1-luciferase reporter, luminescence, 16 h; 1.3% of 330,000 active; also: % of control where 0% means no effect; nearly all actives have a fitted effect of over 60% in size
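Cells (2,000/well) expressing the ELG1-luciferase fusion are dosed by pin tool and kept 16 hr at 37 °C, 5% CO2. Signal comes from ONE-Glo luciferase reagent after 30 min at room temperature.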
KinaseGlo FLuc = Counterscreen for Luciferase (Kinase-Glo TM) Inhibition | AID 1379, 2008 | Potency, µM (titrated, usually from 38.3 µM), inactives show top-dose activity change, negative = inhibition, usual class: inhibitors | Kinase-Glo luciferase, ATP luminescence, 8 min | 0.28% of 200,000 active; also: % is scaled to controls: 0 for no effect and ±100 for the full control effect; nearly all actives have a fitted effect of over 60% in size
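Inhibition of Kinase-Glo luciferase light generation was assessed at 10 uM ATP in pH 7.2 imidazole buffer, with luminescence measured after eight minutes at ambient temperature.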
Rab9 prom act = qHTS Assay for Rab9 Promoter Activators. Huh7 Rab9 promoter-luciferase reporter, luminescence, 24 h. Potency, µM (top dose mostly 9.22 µM), inactives show at the highest dose activation, negative = inhibition, most hits filed as activators. 2.8% of 320,000 active. AID 485297, 2010; also: % of control where 0% means no effect; nearly all actives have a fitted effect of over 60% in size
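Huh7 reporter line, Rab9 promoter upstream of luciferase. Compound exposure 24 h at 37 °C in reduced-serum medium with 10% FBS. Read-out: luminescence.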
SMN2 splice enh = qHTS Assay for Enhancers of SMN2 Splice Variant Expression | HEK293 SMN2-luciferase splicing reporter, luminescence, 30-36 h | 2.8% of 210,000 active | Potency, µM (top dose mostly 46.1 µM), inactives show top-dose activity change, positive = activation, hits mostly activators; also: % of control where 0% means no effect; nearly all actives have a fitted effect of over 55% in size
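HEK293 cells carry an SMN2 minigene-luciferase reporter in which exon 7 inclusion puts luciferase in frame. Cells were seeded at 2000 cells/well, attached for 10-12 hours, then exposed to compounds for 30-36 hours at 37C before ONE-Glo luminescence.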
Active calls of the source: *; [ ] = remark or other dose. Calls follow the shape of the dose curve; as a rule, active = well fitted curve in the direction sought with a large enough effect; inconclusive = small, poorly fitted or top-dose-only effect, or another doubt; inactive = no such curve, though single readings can be large; an effect the other way counts as inactive or inconclusive. Potency is read from the fitted curve at half-maximal effect.

What do the screens show for `CCCCOC(=O)Nc1ccc(S(=O)(=O)Nn2cnnc2)cc1`?
FLuc counter: -8%; NPC1 prom act: -2%; ELG1 genotox: 0%; KinaseGlo FLuc: 1%; Rab9 prom act: -3%; SMN2 splice enh: 4%

What do the screens show for `CCn1cc(C(=O)NCc2ccc(Cl)cc2)c(=O)c2cc(S(=O)(=O)N(C)C)ccc21`?
FLuc counter: -4%; NPC1 prom act: 2%; ELG1 genotox: -5%; Rab9 prom act: 7%

What do the screens show for `CCC(C(=O)O)n1nnc(-c2ccc(-c3ccc(OC)cc3)cc2)n1` (stereo not given)?
FLuc counter: 9.5µM*; NPC1 prom act: 26%; ELG1 genotox: inconclusive; KinaseGlo FLuc: -1%; Rab9 prom act: 22%; SMN2 splice enh: inconclusive

How did COc1ccc(C(=O)Cn2nnc(-c3ccccc3F)n2)cc1 do in these assays?
FLuc counter: 15µM*; NPC1 prom act: 21%; ELG1 genotox: 4%; Rab9 prom act: 28%

How did COc1cccc(-c2oc3ccc(C)cc3c(=O)c2O)c1 do in these assays?
FLuc counter: 2.7µM*; SMN2 splice enh: 10µM*

Results for Nc1ccc(Cc2nc3c(ccc4ccccc43)[nH]2)cc1 ?
FLuc counter: 13µM*; NPC1 prom act: 4µM*; ELG1 genotox: inconclusive; KinaseGlo FLuc: 0%; Rab9 prom act: 4µM*; SMN2 splice enh: 11%

How did O=C(CSc1nc2cc(Cl)ccc2s1)c1ccco1 do in these assays?
FLuc counter: inconclusive; NPC1 prom act: inconclusive; ELG1 genotox: 18%; KinaseGlo FLuc: 1%; Rab9 prom act: inconclusive; SMN2 splice enh: 18%

Results for Cc1ccc(-c2nn[nH]n2)cc1 ?
FLuc counter: inconclusive; NPC1 prom act: -5%; ELG1 genotox: 1%; KinaseGlo FLuc: 2%; Rab9 prom act: -2%; SMN2 splice enh: 1%

Results for CC1CCc2sc(-c3n[nH]c(=S)o3)cc2C1 (stereo not given) ?
FLuc counter: 6.7µM*; NPC1 prom act: inconclusive; ELG1 genotox: inconclusive; KinaseGlo FLuc: 3%; Rab9 prom act: inconclusive; SMN2 splice enh: 10µM*

What do the screens show for `COC(=O)c1ccccc1NC(=O)CN1CCC(C(=O)c2ccc3c(c2)OCCO3)CC1`?
FLuc counter: -19%; NPC1 prom act: -4%; ELG1 genotox: -11%; KinaseGlo FLuc: 11%; Rab9 prom act: -2%; SMN2 splice enh: -32%

Results for CCOc1ccc(C(=O)NCCc2csc(-c3cccnc3)n2)cc1 ?
FLuc counter: 21µM*

What do the screens show for `CCOC(=O)c1c(C)n(-c2ccc(OC)cc2)c2ccc(OC(=O)COc3ccccc3)cc12`?
FLuc counter: -2%; SMN2 splice enh: -23%

What do the screens show for `O=C(CSc1ccc(-c2ccccc2)nn1)Nc1ccc2c(c1)OCCO2`?
FLuc counter: 11µM*; NPC1 prom act: 21%; ELG1 genotox: inconclusive; KinaseGlo FLuc: -1%; Rab9 prom act: inconclusive; SMN2 splice enh: 16µM*

How did Cc1ccc(O)c(-c2cc(-c3ccccc3C)[nH]n2)c1 do in these assays?
FLuc counter: inconclusive; NPC1 prom act: -3%; ELG1 genotox: 1%; KinaseGlo FLuc: 3%; Rab9 prom act: -1%; SMN2 splice enh: 27%

How did Cc1cccc(/N=C/c2c(O)[nH]c3ccccc23)n1 do in these assays?
FLuc counter: 4.3µM*; NPC1 prom act: inconclusive; ELG1 genotox: inconclusive; KinaseGlo FLuc: -20%; Rab9 prom act: 3.5µM*; SMN2 splice enh: inconclusive

How did Cc1ccc(NCc2ccccc2)cc1 do in these assays?
FLuc counter: inconclusive; NPC1 prom act: -1%; ELG1 genotox: -4%; KinaseGlo FLuc: 0%; Rab9 prom act: -3%; SMN2 splice enh: 2%

How did COc1ccc(NC(=O)CCc2c(C)nc3c(c2C)c(=O)n(C)c(=O)n3C)c(OC)c1 do in these assays?
FLuc counter: 5%; SMN2 splice enh: -10%

Results for CCOc1ccc(-c2cc(C(=O)NCC3CCCO3)c3ccccc3n2)cc1 (stereo not given) ?
FLuc counter: 5.4µM*; NPC1 prom act: 13%; ELG1 genotox: -11%; KinaseGlo FLuc: -2%; Rab9 prom act: 18%; SMN2 splice enh: inconclusive

What do the screens show for `COc1cc(CNc2ccc(CNc3ncn[nH]3)cc2)cc(Cl)c1OCc1ccccc1`?
FLuc counter: 0%; NPC1 prom act: 12%; ELG1 genotox: -1%; KinaseGlo FLuc: 0%; Rab9 prom act: 19%

Results for CCCS(=O)(=O)N1CCCC(C(=O)N2CCCCC2)C1 (stereo not given) ?
FLuc counter: -2%; NPC1 prom act: 0%; ELG1 genotox: -3%; Rab9 prom act: -7%

How did Cc1ccc(C)c(OCc2nc3ccccc3[nH]2)c1 do in these assays?
FLuc counter: 15µM*; NPC1 prom act: inconclusive; ELG1 genotox: 16%; KinaseGlo FLuc: -5%; Rab9 prom act: inconclusive; SMN2 splice enh: inconclusive

What do the screens show for `Cc1cccc(NC(=O)c2c([N+](=O)[O-])cnn2C)c1`?
FLuc counter: -1%; NPC1 prom act: 2%; ELG1 genotox: 0%; Rab9 prom act: -3%

How did CCc1ccc(C(=O)CSc2n[nH]c(C)n2)cc1 do in these assays?
FLuc counter: 21µM*; NPC1 prom act: 30%; ELG1 genotox: 5%; KinaseGlo FLuc: 0%; Rab9 prom act: inconclusive; SMN2 splice enh: 5%

Results for Cc1cccc(NC(=O)c2ccc3c(c2)OCCO3)c1C ?
FLuc counter: 15µM*; NPC1 prom act: -45%; ELG1 genotox: inconclusive; Rab9 prom act: 3.2µM*

How did COc1ccc(NC(=O)CCN2C(=O)c3ccccc3C2=O)cc1 do in these assays?
FLuc counter: 4%; NPC1 prom act: -5%; ELG1 genotox: 0%; Rab9 prom act: 4%

How did Cc1ccccc1C(=O)Nc1cccc(C(=O)N/N=C/c2cc(Cl)cc([N+](=O)[O-])c2O)c1 do in these assays?
FLuc counter: 21µM*; NPC1 prom act: 1%; ELG1 genotox: 14%; Rab9 prom act: 1%

What do the screens show for `CCOC(=O)c1cnc2c(ccc3ccccc32)c1Nc1ccc(OC)c(OC)c1`?
FLuc counter: -1%; SMN2 splice enh: -1%

What do the screens show for `CCC(=O)Nc1cc2nn(-c3ccc(OC)cc3)nc2cc1C`?
FLuc counter: 0.3µM*; NPC1 prom act: 0.1µM*; ELG1 genotox: 0.41µM*; KinaseGlo FLuc: -8%; Rab9 prom act: inconclusive; SMN2 splice enh: -9%
